According to ChEMBL document CHEMBL1961873, “Compounds: GSK PKIS; Assays: Nanosyn kinase panel” (2012):

Tests used:
[1] = biological target: Sphingosine kinase 1 (Homo sapiens) (UniProt Q9NYA1); conditions: at 1 µM;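 also: mean SPHK1 inhibition value reported from the GSK PKIS kinase panel screen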
[2] = biological target: T1, Sphingosine kinase 2 (Homo sapiens) (UniProt Q9NRA0); conditions: at 0.1 µM
T1 sequence (whole entry): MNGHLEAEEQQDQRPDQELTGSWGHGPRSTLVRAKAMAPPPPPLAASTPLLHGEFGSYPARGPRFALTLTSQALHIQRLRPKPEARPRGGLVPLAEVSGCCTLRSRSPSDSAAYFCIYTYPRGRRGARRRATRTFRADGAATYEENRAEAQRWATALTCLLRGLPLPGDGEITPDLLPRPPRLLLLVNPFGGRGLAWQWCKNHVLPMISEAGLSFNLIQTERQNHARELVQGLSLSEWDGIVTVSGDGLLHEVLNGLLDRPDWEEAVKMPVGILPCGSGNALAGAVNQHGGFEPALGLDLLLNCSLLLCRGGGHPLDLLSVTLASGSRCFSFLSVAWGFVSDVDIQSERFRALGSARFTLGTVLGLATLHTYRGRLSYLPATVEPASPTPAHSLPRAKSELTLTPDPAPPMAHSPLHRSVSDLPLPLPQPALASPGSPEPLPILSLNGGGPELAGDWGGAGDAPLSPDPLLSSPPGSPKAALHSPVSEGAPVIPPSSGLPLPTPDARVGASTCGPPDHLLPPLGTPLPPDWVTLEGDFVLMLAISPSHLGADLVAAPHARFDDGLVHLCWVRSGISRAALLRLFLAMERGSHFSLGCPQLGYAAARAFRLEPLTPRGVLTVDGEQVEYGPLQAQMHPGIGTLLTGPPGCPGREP

[3] = biological target: T1, Sphingosine kinase 2 (Homo sapiens); conditions: at 1 µM
[4] = biological target: Casein kinase II subunit alpha (Homo sapiens) (UniProt P68400); conditions: at 0.1 µM
Sequence of Casein kinase II subunit alpha (Homo sapiens) (P68400 whole entry, looked up): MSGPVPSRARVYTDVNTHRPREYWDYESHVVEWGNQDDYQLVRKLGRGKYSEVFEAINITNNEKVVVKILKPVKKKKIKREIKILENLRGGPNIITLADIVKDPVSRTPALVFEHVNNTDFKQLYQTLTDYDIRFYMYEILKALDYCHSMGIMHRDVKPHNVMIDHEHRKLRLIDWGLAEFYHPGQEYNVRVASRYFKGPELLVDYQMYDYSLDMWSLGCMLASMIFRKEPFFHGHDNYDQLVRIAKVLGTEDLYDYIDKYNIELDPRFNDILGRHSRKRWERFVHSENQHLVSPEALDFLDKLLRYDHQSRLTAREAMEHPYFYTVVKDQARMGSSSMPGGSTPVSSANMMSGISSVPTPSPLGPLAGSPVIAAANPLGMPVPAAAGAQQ

[5] = biological target: Casein kinase II subunit alpha (Homo sapiens) (UniProt P68400); conditions: at 1 µM
[6] = biological target: T2, Inhibitor of nuclear factor kappa-B kinase subunit alpha (Homo sapiens) (UniProt O15111); conditions: at 0.1 µM
T2 sequence (whole entry): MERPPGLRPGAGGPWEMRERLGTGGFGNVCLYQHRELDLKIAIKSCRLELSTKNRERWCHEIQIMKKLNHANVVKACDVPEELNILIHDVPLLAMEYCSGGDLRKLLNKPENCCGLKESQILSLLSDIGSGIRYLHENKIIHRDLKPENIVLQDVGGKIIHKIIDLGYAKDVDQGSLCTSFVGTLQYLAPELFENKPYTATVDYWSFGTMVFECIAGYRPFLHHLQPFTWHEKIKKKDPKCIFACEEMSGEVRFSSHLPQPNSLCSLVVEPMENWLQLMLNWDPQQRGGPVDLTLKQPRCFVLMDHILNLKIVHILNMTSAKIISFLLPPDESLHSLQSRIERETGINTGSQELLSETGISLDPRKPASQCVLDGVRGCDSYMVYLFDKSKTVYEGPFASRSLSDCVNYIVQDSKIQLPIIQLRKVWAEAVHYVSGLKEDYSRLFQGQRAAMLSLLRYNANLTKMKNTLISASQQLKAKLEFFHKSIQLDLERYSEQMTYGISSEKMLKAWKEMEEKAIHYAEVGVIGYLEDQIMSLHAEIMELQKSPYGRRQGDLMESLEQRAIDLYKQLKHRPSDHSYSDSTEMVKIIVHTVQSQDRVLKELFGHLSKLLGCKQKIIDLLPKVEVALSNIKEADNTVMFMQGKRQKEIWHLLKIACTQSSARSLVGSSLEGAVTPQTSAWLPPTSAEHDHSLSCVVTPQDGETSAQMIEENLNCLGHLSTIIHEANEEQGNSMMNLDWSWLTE

[7] = biological target: T2, Inhibitor of nuclear factor kappa-B kinase subunit alpha (Homo sapiens); conditions: at 1 µM
[8] = biological target: T3, Inhibitor of nuclear factor kappa-B kinase subunit beta (Homo sapiens) (UniProt O14920); conditions: at 0.1 µM
T3 sequence (whole entry): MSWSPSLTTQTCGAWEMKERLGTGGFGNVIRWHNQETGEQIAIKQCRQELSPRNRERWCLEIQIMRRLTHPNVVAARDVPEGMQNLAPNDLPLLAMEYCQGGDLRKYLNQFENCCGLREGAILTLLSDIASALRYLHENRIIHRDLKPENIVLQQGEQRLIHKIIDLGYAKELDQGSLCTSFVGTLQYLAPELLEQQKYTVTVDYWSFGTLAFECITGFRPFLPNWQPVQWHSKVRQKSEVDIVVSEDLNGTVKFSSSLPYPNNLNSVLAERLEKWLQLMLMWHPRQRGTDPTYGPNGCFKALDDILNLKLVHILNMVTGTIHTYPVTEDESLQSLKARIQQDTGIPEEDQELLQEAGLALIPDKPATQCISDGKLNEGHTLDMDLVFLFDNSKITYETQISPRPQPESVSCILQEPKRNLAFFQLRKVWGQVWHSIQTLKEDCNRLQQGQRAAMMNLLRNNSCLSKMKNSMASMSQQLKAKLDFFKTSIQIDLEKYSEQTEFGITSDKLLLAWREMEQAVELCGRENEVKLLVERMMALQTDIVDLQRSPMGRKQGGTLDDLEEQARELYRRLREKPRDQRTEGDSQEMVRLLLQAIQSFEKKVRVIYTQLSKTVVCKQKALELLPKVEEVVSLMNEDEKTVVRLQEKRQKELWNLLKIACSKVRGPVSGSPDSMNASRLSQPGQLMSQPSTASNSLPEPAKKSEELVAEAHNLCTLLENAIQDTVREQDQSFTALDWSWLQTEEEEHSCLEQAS

[9] = biological target: T3, Inhibitor of nuclear factor kappa-B kinase subunit beta (Homo sapiens); conditions: at 1 µM
[10] = biological target: T4, Inhibitor of nuclear factor kappa-B kinase subunit epsilon (Homo sapiens) (UniProt Q14164); conditions: at 0.1 µM
T4 sequence (whole entry): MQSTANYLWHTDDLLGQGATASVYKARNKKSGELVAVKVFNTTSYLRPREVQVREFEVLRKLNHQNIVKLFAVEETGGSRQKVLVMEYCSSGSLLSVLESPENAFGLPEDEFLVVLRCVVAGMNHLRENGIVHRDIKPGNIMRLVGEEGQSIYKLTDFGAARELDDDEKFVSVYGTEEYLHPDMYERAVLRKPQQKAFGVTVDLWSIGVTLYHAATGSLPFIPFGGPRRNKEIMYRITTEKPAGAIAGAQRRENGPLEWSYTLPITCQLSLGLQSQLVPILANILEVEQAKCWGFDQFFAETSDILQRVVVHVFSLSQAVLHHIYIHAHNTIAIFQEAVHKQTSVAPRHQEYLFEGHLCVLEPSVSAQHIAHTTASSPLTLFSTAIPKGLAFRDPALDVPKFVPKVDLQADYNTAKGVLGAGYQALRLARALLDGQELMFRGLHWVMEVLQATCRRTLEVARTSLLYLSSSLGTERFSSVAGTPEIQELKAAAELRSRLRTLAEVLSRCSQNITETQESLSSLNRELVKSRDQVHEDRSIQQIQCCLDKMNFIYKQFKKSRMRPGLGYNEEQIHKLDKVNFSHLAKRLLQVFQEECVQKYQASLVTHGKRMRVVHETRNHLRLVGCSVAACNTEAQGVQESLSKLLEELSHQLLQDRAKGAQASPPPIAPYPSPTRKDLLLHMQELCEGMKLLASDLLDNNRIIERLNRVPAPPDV

[11] = biological target: T4, Inhibitor of nuclear factor kappa-B kinase subunit epsilon (Homo sapiens); conditions: at 1 µM
[12] = biological target: T5, Serine/threonine-protein kinase Nek1 (Homo sapiens) (UniProt Q96PY6); conditions: at 0.1 µM
T5 sequence (whole entry): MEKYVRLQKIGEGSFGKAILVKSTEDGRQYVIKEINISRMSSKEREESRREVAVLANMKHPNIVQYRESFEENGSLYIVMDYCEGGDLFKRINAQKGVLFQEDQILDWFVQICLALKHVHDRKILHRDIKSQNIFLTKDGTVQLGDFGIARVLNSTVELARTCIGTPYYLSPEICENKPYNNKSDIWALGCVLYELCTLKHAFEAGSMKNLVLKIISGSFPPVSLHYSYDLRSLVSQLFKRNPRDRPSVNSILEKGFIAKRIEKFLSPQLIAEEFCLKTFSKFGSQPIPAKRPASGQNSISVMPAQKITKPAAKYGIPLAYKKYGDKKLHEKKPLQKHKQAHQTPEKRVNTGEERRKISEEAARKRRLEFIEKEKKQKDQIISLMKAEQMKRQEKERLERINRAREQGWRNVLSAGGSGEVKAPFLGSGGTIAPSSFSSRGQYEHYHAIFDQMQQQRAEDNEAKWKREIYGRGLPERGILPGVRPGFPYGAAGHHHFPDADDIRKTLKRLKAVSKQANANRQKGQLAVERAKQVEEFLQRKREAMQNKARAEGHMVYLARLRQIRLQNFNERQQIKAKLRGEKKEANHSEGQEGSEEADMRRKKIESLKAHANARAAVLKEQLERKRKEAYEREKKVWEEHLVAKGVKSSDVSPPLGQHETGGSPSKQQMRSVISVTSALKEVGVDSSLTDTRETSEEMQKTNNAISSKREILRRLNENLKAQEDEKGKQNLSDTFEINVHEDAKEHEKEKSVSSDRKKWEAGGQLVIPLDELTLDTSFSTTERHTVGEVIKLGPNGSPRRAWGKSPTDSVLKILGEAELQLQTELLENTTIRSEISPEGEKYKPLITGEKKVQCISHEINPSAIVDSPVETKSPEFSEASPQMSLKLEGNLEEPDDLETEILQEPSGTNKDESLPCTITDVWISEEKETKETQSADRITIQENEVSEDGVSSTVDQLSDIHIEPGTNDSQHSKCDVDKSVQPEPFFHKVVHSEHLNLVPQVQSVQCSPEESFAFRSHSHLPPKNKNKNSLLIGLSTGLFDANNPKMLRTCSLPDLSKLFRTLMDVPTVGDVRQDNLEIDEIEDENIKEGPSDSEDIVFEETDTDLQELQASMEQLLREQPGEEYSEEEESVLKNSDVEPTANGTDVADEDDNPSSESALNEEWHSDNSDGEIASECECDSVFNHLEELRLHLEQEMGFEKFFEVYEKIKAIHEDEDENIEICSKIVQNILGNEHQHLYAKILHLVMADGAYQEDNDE

[13] = biological target: T5, Serine/threonine-protein kinase Nek1 (Homo sapiens); conditions: at 1 µM
[14] = biological target: T6, Serine/threonine-protein kinase Nek2 (Homo sapiens) (UniProt P51955); conditions: at 0.1 µM
T6 sequence (whole entry): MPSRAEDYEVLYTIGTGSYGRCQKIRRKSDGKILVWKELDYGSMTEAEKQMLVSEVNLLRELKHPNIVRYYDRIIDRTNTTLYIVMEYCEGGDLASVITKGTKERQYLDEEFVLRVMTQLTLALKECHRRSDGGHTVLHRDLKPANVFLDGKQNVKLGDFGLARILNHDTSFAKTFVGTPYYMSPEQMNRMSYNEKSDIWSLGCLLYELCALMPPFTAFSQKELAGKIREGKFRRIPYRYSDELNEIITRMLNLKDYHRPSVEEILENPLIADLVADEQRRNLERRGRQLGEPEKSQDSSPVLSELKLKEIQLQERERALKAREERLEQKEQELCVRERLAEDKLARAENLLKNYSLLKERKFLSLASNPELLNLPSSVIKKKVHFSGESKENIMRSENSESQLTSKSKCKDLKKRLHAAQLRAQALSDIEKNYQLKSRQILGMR

[15] = biological target: T6, Serine/threonine-protein kinase Nek2 (Homo sapiens); conditions: at 1 µM
[16] = biological target: Serine/threonine-protein kinase Nek6 (Homo sapiens) (UniProt Q9HC98); conditions: at 0.1 µM
Sequence of Serine/threonine-protein kinase Nek6 (Homo sapiens) (Q9HC98 whole entry): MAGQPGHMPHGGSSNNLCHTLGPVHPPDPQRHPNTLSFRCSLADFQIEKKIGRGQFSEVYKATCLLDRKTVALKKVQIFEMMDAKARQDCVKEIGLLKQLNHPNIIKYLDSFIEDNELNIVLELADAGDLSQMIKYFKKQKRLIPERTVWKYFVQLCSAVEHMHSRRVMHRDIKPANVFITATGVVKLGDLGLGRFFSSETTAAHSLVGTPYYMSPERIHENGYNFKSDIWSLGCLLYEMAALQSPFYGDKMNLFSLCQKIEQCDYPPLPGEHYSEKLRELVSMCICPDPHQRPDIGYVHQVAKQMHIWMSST

[17] = biological target: Serine/threonine-protein kinase Nek6 (Homo sapiens) (UniProt Q9HC98); conditions: at 1 µM
[18] = biological target: Serine/threonine-protein kinase Nek7 (Homo sapiens) (UniProt Q8TDX7); conditions: at 0.1 µM
Sequence of Serine/threonine-protein kinase Nek7 (Homo sapiens) (Q8TDX7 whole entry, looked up): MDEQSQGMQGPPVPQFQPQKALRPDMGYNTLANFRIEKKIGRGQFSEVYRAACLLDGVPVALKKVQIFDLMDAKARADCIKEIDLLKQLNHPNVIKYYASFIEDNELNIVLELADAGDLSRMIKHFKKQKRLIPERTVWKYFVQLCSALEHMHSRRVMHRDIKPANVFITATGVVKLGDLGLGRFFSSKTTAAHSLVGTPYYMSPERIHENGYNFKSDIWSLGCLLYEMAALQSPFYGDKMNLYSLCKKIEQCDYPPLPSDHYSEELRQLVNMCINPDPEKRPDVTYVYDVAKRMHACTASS

[19] = biological target: Serine/threonine-protein kinase Nek7 (Homo sapiens) (UniProt Q8TDX7); conditions: at 1 µM
[20] = biological target: T7, Serine/threonine-protein kinase Nek9 (Homo sapiens) (UniProt Q8TD19); conditions: at 0.1 µM;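 also: reported value is the mean percent inhibition of NEK9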
T7 sequence (whole entry): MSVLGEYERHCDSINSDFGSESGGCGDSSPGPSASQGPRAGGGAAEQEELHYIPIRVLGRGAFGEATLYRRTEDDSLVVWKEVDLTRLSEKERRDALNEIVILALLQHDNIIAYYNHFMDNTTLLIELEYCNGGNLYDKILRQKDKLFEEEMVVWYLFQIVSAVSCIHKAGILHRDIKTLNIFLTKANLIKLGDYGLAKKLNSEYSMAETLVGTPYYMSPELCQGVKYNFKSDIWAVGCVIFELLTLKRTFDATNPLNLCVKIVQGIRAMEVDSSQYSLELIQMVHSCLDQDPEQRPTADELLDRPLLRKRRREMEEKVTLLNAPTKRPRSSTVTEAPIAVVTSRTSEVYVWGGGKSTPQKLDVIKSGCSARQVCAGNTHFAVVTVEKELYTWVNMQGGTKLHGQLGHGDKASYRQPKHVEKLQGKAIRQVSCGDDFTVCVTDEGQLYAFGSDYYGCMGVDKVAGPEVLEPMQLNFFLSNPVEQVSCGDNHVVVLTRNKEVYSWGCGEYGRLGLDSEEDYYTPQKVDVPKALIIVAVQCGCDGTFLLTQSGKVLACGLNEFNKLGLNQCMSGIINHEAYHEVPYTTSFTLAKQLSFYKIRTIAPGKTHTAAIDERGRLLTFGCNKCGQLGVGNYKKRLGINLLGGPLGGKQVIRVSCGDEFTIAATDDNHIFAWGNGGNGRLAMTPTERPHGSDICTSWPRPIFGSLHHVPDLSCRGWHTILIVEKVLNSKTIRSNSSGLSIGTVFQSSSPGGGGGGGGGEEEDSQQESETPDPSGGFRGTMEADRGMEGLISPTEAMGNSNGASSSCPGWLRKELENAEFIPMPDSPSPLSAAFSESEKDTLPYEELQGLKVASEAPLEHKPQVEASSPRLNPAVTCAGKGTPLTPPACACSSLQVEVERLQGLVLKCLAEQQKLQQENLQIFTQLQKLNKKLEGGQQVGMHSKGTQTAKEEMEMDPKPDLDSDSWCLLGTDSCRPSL

Sequence of Sphingosine kinase 1 (Homo sapiens) (Q9NYA1 whole entry): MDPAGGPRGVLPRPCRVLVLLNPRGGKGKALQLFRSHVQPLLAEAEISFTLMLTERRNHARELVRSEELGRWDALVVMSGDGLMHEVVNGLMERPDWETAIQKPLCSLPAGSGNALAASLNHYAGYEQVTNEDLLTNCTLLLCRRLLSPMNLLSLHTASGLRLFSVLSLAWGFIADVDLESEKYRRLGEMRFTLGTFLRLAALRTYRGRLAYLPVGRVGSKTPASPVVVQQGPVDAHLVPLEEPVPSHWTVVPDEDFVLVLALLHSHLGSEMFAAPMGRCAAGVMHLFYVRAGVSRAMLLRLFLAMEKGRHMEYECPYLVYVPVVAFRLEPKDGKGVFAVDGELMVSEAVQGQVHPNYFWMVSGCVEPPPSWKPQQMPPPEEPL

CS(=O)(=O)CCNCc1ccc(-c2ccc3ncnc(Nc4ccc(OCc5ccccc5)c(Cl)c4)c3c2)o1
inhibition [1]: 2.51%
inhibition [2]: 1.2%
inhibition [3]: -1.85%
inhibition [4]: -1.12%
inhibition [5]: 1.71%
inhibition [6]: -2.26%
inhibition [7]: 2.45%
inhibition [8]: -1.73%
inhibition [9]: 0.03%
inhibition [10]: 0.17%
inhibition [11]: -0.15%
inhibition [12]: 1.25%
inhibition [13]: 2.81%
inhibition [14]: 1.61%
inhibition [15]: 0.43%
inhibition [16]: 3.37%
inhibition [17]: -1.04%
inhibition [18]: 0.02%
inhibition [19]: 2.5%
inhibition [20]: -1.85%
